Assay results taken from PubChem BioAssay AID977627 (Broad Institute, 2014).
Results filed as inconclusive are left out. Active and inactive are the calls of the source. How the calls were made is not given here.

Assay: growth inhibition of wild-type RFP versus H38-humanized GFP E. coli, dose response, H38 mutant GFP vs wild-type RFP, cherry-pick (AID 977627)
Conditions: E. coli H38 humanized ribosome GFP strain, fluorescence, 24 h; activity: measured here: wild-type RFP strain growth, at 50 µM, stronger effect = lower value; series mostly up to 50 µM

SMILES	activity [%]	outcome
CC1(Cc2ccccc2C#N)C(=O)Nc2cc(-c3ccccc3Cl)ccc21 (stereo not given)	-20	–
COC(=O)c1c(NC(=O)CCC(=O)O)sc(Cc2ccccc2)c1C	-41.2	–
CCOc1ccccc1NC(=O)c1ccc2ccccc2c1	5.09	inactive
Cc1noc(C)c1NC(=O)Nc1ccc2c(c1)C(=O)N([C@H](C)CO)C[C@@H](C)[C@@H](CN(C)C(=O)Nc1ccc3c(c1)OCO3)OCCCC[C@@H](C)O2	-3.93	–
